Results published in PubChem BioAssay (Tox21).
Records with an inconclusive call do not appear. Active and inactive are the calls of the source. Unless noted, the call rests on the fitted dose curve; in most records, active means well fitted curve in the direction sought with a large enough effect in the repeat runs; inconclusive means weak or mixed curves; inactive means no such curve, though single readings can be large; an effect the other way counts as inactive or inconclusive.

Columns and labels:
[1] = qHTS assay for small molecule agonists of the p53 signaling pathway (AID 651631; calls by dose curve; further: nearly all actives have a fitted effect of over 15% in size)
In short: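 Stably transfected HCT-116 cells (beta-lactamase behind p53 response elements) get compounds after a 5 h settling period; 16 h later at 37 °C, FRET substrate is loaded and fluorescence read after 2 h.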

[2] = qHTS assay for small molecules that induce genotoxicity in human embryonic kidney cells expressing luciferase-tagged ATAD5 (AID 651632); further: nearly all actives have a fitted effect of over 15% in size
In short: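 DMSO vehicle served as the control. HEK293T reporter cells, 16 hr at 37C, then 30 min Amplite at room temperature; ATAD5 induction is measured as luciferase activity.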

[3] = qHTS assay for small molecule agonists of the p53 signaling pathway - cell viability (AID 651633; calls by dose curve;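 further: p53RE-bla HCT reporter cells with a stable beta-lactamase p53 reporter; series mostly up to about 83 µM; nearly all actives have a fitted effect of over 30% in size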)
In short: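 p53RE-bla cells were treated with compound for 16 hours at 37 C. Cytotoxicity was then measured as CellTiter-Glo luminescence after 30 min at room temperature.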

[4] = qHTS assay for small molecules that induce genotoxicity in human embryonic kidney cells expressing luciferase-tagged ATAD5 - cell viability (AID 651634; calls by dose curve; further: nearly all actives have a fitted effect of over 25% in size)
In short: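 Here HEK293T cells with the ATAD5 luciferase reporter are incubated with test compounds for 15.5 hr, and cytotoxicity is then gauged by measuring protease activity in live cells using fluorescence.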

[5] = qHTS assay for small molecule disruptors of the mitochondrial membrane potential - cell viability (AID 720634; calls by dose curve;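 further: human HepG2 liver cancer cells; series mostly up to about 83 µM; nearly all actives have a fitted effect of over 20% in size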)
In short: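 Viability of HepG2 cells is scored from ATP content by luminescence; cells are exposed to compound for 1 hr at 37 C and 5% CO2, then dosed with m-MPI dye before the CellTiter-Glo reagent.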

[6] = qHTS assay for small molecule disruptors of the mitochondrial membrane potential (AID 720635); further: potency means the concentration at half of the fitted maximal effect
In short: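 HepG2 cells exposed to compound 1 hr at 37C, then Mito-MPS dye 30 min. Ratio read of aggregate (540/590 nm) versus monomer (490/535 nm) fluorescence.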

[7] = qHTS assay to test for compound auto fluorescence at 590 nm (red) in HepG2 cells (AID 720674)
In short: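 HepG2 cells, 2,000 per well in MEM with 10% FBS, attached overnight at 37 C, then got 23 nL compound or DMSO. After 1 hr at 37 C, 5% CO2, red fluorescence was read at 540/590 nm against Rose Bengal sodium as reference.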

[8] = qHTS assay to test for compound auto fluorescence at 535 nm (green) in HepG2 cells (AID 720675)
[9] = qHTS assay to test for compound auto fluorescence at 460 nm (blue) in HEK293 cells (AID 720678)
In short: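 HEK293 cells (2,000/well, medium with 10% dialyzed FBS) attached 4-5 hr, then exposed to compound overnight at 37C, 5% CO2. Blue fluorescence read at 405/460 nm, with triamterene as reference fluorophore.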

[10] = qHTS assay to test for compound auto fluorescence at 590 nm (red) in HEK293 cells (AID 720679)
In short: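 HEK293 cells (2,000/well, 10% dialyzed FBS) attached 4-5 hr, then dosed with compound or DMSO and incubated overnight at 37C, 5% CO2. Red fluorescence read at 540/590 nm, Rose Bengal sodium as reference fluorophore.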

[11] = qHTS assay to test for compound auto fluorescence at 535 nm (green) in HEK293 cells (AID 720680)
[12] = qHTS assay to test for compound auto fluorescence at 460 nm (blue) in HEK293 cell free culture (AID 720681)
In short: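 Compounds were added to cell-free DMEM with 10% FBS and fluorescence read directly. The blue channel used 405 nm excitation and 460 nm emission, with triamterene as the reference fluorophore.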

[13] = qHTS assay to test for compound auto fluorescence at 535 nm (green) in HEK293 cell free culture (AID 720682)
In short: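 Using fluorescein as calibrant, autofluorescence was quantified at 485/535 nm in cell-free DMEM containing 10% FBS after pintool addition of compound or vehicle.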

[14] = qHTS assay to test for compound auto fluorescence at 590 nm (red) in HEK293 cell free culture (AID 720683)
In short: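 Cell-free wells of DMEM with 10% FBS received compound, and intrinsic fluorescence was read at excitation/emission 540/590 nm. Values expressed as equivalence to Rose Bengal sodium.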

[15] = qHTS assay to test for compound auto fluorescence at 590 nm (red) in HepG2 cell free culture (AID 720684)
In short: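 Rose Bengal sodium served as the reference for red signal. Test compounds were dispensed into serum-containing MEM (10% FBS) without cells, and plates were read at 540/590 nm.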

[16] = qHTS assay to test for compound auto fluorescence at 460 nm (blue) in HepG2 cell free culture (AID 720685)
In short: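 Cell-free plates of MEM plus 10% FBS received 23 nL compound or DMSO vehicle; blue-channel (405/460 nm) intensity scored against triamterene as reference fluorophore.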

[17] = target: Glucocorticoid receptor (Homo sapiens) (UniProt P04150); assay: qHTS assay to identify small molecule agonists of the glucocorticoid receptor (GR) signaling pathway (AID 720691; active means well fitted activation curve with a large enough effect in the signal ratio in the repeat runs, not every such curve was filed as active; the % refers to the signal ratio)
Sequence of Glucocorticoid receptor (Homo sapiens) (P04150 whole entry, looked up): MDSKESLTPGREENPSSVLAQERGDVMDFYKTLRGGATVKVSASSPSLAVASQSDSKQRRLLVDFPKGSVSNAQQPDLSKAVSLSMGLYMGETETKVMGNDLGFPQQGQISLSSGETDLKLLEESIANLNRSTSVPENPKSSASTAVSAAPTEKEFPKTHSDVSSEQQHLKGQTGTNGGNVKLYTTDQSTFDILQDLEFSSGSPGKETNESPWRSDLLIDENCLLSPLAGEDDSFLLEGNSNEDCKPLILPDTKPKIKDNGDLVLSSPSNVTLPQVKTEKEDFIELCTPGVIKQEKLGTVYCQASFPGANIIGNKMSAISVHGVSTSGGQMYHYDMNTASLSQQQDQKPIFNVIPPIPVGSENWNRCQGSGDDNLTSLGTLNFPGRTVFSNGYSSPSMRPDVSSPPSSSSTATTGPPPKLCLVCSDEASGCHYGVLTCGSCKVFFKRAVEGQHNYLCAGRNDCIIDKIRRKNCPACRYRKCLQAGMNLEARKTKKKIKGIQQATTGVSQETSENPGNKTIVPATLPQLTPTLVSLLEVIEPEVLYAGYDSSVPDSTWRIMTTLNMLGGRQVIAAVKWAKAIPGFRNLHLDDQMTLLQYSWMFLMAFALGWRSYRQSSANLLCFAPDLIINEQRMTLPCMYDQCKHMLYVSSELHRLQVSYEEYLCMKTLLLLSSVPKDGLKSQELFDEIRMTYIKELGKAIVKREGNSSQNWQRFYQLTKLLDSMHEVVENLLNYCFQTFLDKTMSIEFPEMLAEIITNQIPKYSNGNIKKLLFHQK
In short: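 Compounds in DMSO, alongside positive controls, were added to GR-bla HeLa reporter cells and incubated 18 h at 37 C; GRE-driven beta-lactamase was detected by fluorescence after 2 h with FRET substrate at room temperature.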

[18] = target: Glucocorticoid receptor (Homo sapiens) (UniProt P04150); assay: qHTS assay to identify small molecule antagonists of the glucocorticoid receptor (GR) signaling pathway (AID 720692; active means well fitted inhibition curve with a large enough effect in the signal ratio in the repeat runs, not every such curve was filed as active; the % refers to the signal ratio)
In short: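 In a 1536-well cell format, compounds were added 4 h after seeding GR-bla HeLa cells, together with dexamethasone at 5 nM final; reporter activity was measured by FRET-substrate fluorescence following 18 h at 37 C.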

[19] = qHTS assay to test for compound auto fluorescence at 535 nm (green) in HepG2 cell free culture (AID 720686)
[20] = qHTS assay to test for compound auto fluorescence at 460 nm (blue) in HepG2 cells (AID 720687)
In short: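 HepG2 cells in MEM with 10% FBS, attached overnight at 37 C, were exposed to compound or DMSO for 1 hr at 37 C, 5% CO2. Blue fluorescence was read at 405/460 nm, with triamterene as reference fluorophore.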
On the % scale 0 is the no-effect control and ±100 the full control effect.

CO[Si](CCCCl)(OC)OC
active: Potency [6] 60.2 µM
inactive: outcome [1] | outcome [2] | outcome [3] | Potency [4] | outcome [5] | outcome [7] | outcome [8] | outcome [9] | outcome [10] | outcome [11] | outcome [12] | outcome [13] | outcome [14] | outcome [15] | outcome [16] | Potency [17] | outcome [18]

C=CCCCCCCCCCCC
inactive: activation [1] -4.17% [at 8.3 µM] | activation [2] 1.83% [at 8.08 µM] | activity change, negative = cytotoxicity [3] 6.07% [at 8.08 µM] | activity, negative = cytotoxicity [4] -5.67% [at 8.08 µM] | activity change, negative = cytotoxicity [5] 9.56% [at 8.08 µM] | ratio activity, negative = MMP loss [6] -12.5% [at 8.08 µM] | fluorescence, relative to Rose Bengal [7] 0.0415% [at 3.72 µM] | fluorescence, % of fluorescein control [8] 0.103% [at 3.72 µM] | fluorescence, % of triamterene [9] -0.171% [at 3.72 µM] | fluorescence, % of fluorescent control [10] -0.0532% [at 3.72 µM] | fluorescence, % of fluorescein [11] 0.0165% [at 3.72 µM] | fluorescence, % of fluorescent control [12] -0.158% [at 3.72 µM] | activity change [13] 0.0052% [at 3.72 µM] | fluorescence, % of fluorescent control [14] -0.0144% [at 3.72 µM] | fluorescence, % of Rose Bengal [15] 0.0242% [at 3.72 µM] | fluorescence, % of fluorescent control [16] 0.0228% [at 3.72 µM] | activation [17] -0.645% [at 6.9 µM] | activity change, negative = inhibition [18] -6.37% [at 7.04 µM]

CCCO
inactive: outcome [1] | outcome [2] | outcome [3] | Potency [4] | outcome [5] | Potency [6] | outcome [7] | outcome [8] | outcome [9] | outcome [10] | outcome [11] | outcome [12] | outcome [14] | outcome [15] | outcome [16] | outcome [19] | outcome [20] | Potency [17] | outcome [18]

O=C1c2ccccc2-c2ccccc21
active: Potency [6] 55.9 µM
inactive: outcome [1] | outcome [2] | outcome [3] | Potency [4] | outcome [5] | outcome [7] | outcome [8] | outcome [9] | outcome [10] | outcome [11] | outcome [12] | outcome [13] | outcome [14] | outcome [15] | outcome [20] | Potency [17] | outcome [18]

O=C(c1ccc2c(c1)C(=O)OC2=O)c1ccc2c(c1)C(=O)OC2=O
inactive: outcome [1] | outcome [2] | outcome [3] | Potency [4] | outcome [5] | Potency [6] | outcome [7] | outcome [8] | outcome [9] | outcome [10] | outcome [11] | outcome [12] | outcome [13] | outcome [14] | outcome [15] | outcome [16] | outcome [20] | outcome [18]

COC(=O)CCC(=O)O
inactive: outcome [1] | outcome [2] | outcome [3] | Potency [4] | outcome [5] | Potency [6] | outcome [7] | outcome [8] | outcome [9] | outcome [10] | outcome [11] | outcome [12] | outcome [13] | outcome [14] | outcome [15] | outcome [20]

O=C(COCCOCCOCC(=O)Nc1c(I)cc(I)c(C(=O)O)c1I)Nc1c(I)cc(I)c(C(=O)O)c1I
inactive: outcome [1] | outcome [2] | outcome [3] | Potency [4] | outcome [5] | Potency [6] | outcome [7] | outcome [8] | outcome [9] | outcome [10] | outcome [11] | outcome [12] | outcome [14] | outcome [15] | outcome [16] | outcome [19] | outcome [20] | Potency [17] | outcome [18]

CCC(O)C(C)(C)C (centres undefined)
inactive: outcome [1] | outcome [2] | outcome [3] | Potency [4] | outcome [5] | Potency [6] | outcome [7] | outcome [8] | outcome [9] | outcome [10] | outcome [11] | outcome [12] | outcome [14] | outcome [15] | outcome [16] | outcome [19] | outcome [20]

O=C1OC(=O)c2ccccc21
inactive: outcome [1] | outcome [2] | outcome [3] | Potency [4] | outcome [5] | Potency [6] | outcome [7] | outcome [8] | outcome [9] | outcome [10] | outcome [11] | outcome [12] | outcome [13] | outcome [14] | outcome [15] | outcome [16] | outcome [19] | Potency [17]

O=C(O)C(=O)Nc1cccc(-c2nn[nH]n2)c1
inactive: outcome [1] | outcome [2] | outcome [3] | Potency [4] | outcome [5] | Potency [6] | outcome [7] | outcome [8] | outcome [9] | outcome [10] | outcome [11] | outcome [12] | outcome [14] | outcome [15] | outcome [16] | outcome [20] | Potency [17] | outcome [18]

CCOC(=O)OCC/C(SC(=O)OCC)=C(\C)N(C=O)Cc1cnc(C)nc1N
inactive: outcome [1] | outcome [2] | outcome [3] | Potency [4] | outcome [5] | Potency [6] | outcome [7] | outcome [8] | outcome [9] | outcome [10] | outcome [11] | outcome [12] | outcome [13] | outcome [14] | outcome [15] | outcome [16] | outcome [19] | Potency [17] | outcome [18]

CC(=O)N(CC(O)CO)c1c(I)c(C(=O)NCC(O)CO)c(I)c(C(=O)NCC(O)CO)c1I (centres undefined)
inactive: outcome [1] | outcome [2] | outcome [3] | Potency [4] | outcome [5] | outcome [7] | outcome [8] | outcome [9] | outcome [10] | outcome [11] | outcome [12] | outcome [13] | outcome [14] | outcome [15] | outcome [16]

C=COCCOCCOC=C
inactive: outcome [1] | outcome [2] | outcome [3] | Potency [4] | outcome [5] | Potency [6] | outcome [7] | outcome [8] | outcome [9] | outcome [10] | outcome [11] | outcome [12] | outcome [14] | outcome [15] | outcome [16] | outcome [19] | outcome [20] | Potency [17] | outcome [18]

C1CCN2C[C@@H]3C[C@@H](CN4CCCC[C@@H]34)[C@H]2C1
inactive: outcome [1] | outcome [2] | outcome [3] | Potency [4] | outcome [5] | Potency [6] | fluorescence, relative to Rose Bengal [7] 0.0708% [at 18.6 µM] | fluorescence, % of fluorescein control [8] -0.0003% [at 18.6 µM] | fluorescence, % of triamterene [9] 0.214% [at 18.6 µM] | fluorescence, % of fluorescent control [10] -0.036% [at 18.6 µM] | fluorescence, % of fluorescein [11] -0.0731% [at 18.6 µM] | fluorescence, % of fluorescent control [12] 0.0698% [at 18.6 µM] | fluorescence, % of fluorescent control [14] 0.165% [at 18.6 µM] | fluorescence, % of Rose Bengal [15] -0.0423% [at 18.6 µM] | fluorescence, % of fluorescent control [16] 0.101% [at 18.6 µM] | fluorescence, % of fluorescent control [20] -0.0841% [at 18.6 µM] | outcome [18]
